Test results taken from PubChem BioAssay AID1285 (Columbia University Molecular Screening Center, 2008).
The campaign covered roughly 190,000 compounds. About 1,600 (0.84%) were called active.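 Rule for the calls: active = inhibition above a set limit, derived from the sample mean plus 3 SD (cut at about 45% in these data); inconclusive = one replicate passes the limit while the other fails; inactive = the rest.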 What follows is part of a selection rich in actives, with near analogues and random picks from the rest.

experiment: inhibitors of APP translation via 5'UTR reporter, primary screen, APP 5'UTR luciferase, SH-SY5Y cells (AID 1285); settings: SH-SY5Y APP 5'UTR-luciferase reporter, luminescence; at 2 µM; hits give high values

inhibition, inactive:
Cc1ccc(-c2cc(=O)c3ccc(Cl)cc3[nH]2)cc1 -13.4%
CC(Oc1ccccc1)C(=O)NN1Cc2ccccc2C1=N (configuration not stated) -15%
CN(C(=O)CSc1nnc(N)s1)c1c(N)n(Cc2ccccc2)c(=O)[nH]c1=O -12.7%
OCCC1CN(Cc2ccc3nsnc3c2)CCN1C1CCCCC1 (configuration not stated) 0.3%
O=C(NC(=S)Nc1ccc2oc(=O)ccc2c1)c1ccc(-c2cccc(Cl)c2Cl)o1 2.2%
CCOc1cnc(-c2c(-c3ccccc3Cl)noc2C)o1 16.9%
O=C(CCC(=O)c1cccs1)NC1CCCCCC1 -18.6%
CCOc1c(Cl)cc(/C=N/O)cc1OC -23.6%
COc1ccccc1OCCOc1ccc(/C=N/n2cnnc2)cc1 8.5%
CCO/C=C1\C(=O)N(c2ccc(OCC)cc2)C(=O)c2ccccc21 -6.3%
Cc1cc(C2=NNC(=Nc3ccc(S(=O)(=O)N4CCOCC4)cc3)SC2)c(C)n1CC1CCCO1 (configuration not stated) -30.6%
CCCCC(C(=O)OCC(=O)c1ccc(OC)cc1)N1C(=O)c2ccccc2C1=O (configuration not stated) 7.1%
C/C(=C\c1ccccc1)C1NC(=O)c2c(sc3c2CCCC3)N1 (configuration not stated) 14.6%
N=c1c2c(-c3ccccc3)c(-c3ccccc3)oc2ncn1Cc1ccco1 -10.8%
O=Cc1cn(Cc2ccccc2)nc1-c1cccnc1 -9.8%
CN1CCN(C(=O)CCc2nc(-c3ccc(Cl)cc3)no2)CC1 9.1%
COc1ccc(NC(=O)COC(=O)CNC(=O)C2CCCCC2)cc1 -10.5%
CC1=NN(C(=O)CCc2ccccc2O)C(O)(C(F)(F)F)C1 (configuration not stated) 8.6%
Cc1ccsc1C(=O)N/N=C/c1ccc([N+](=O)[O-])cc1 -37.2%
O=c1c([N+](=O)[O-])cccn1Cc1ccc(F)cc1Cl -2.2%
CC(=O)Nc1nc(N(C)C)nc(N(C)C)n1 4.4%
COc1ccc(F)cc1S(=O)(=O)Nc1ccc2c(c1)OCO2 -19.9%
CN1CCC(OC(=O)COc2ccc(Cl)cc2Cl)CC1 -5.1%
OCCC1CN(Cc2ccc3nsnc3c2)CCN1C1CCCC1 (configuration not stated) -9.3%
CCOc1cc(NC(=O)CCl)c(OCC)cc1NC(C)=O 5.3%
COc1cc2c(cc1OC)CN(C(=O)c1cc(=O)c3ccccc3o1)CC2 13.7%
COc1ccccc1/C=N\Nc1cc(C)nc(-n2nc(C)cc2C)n1 3.2%
O=C(CNC(c1ccccc1)c1ccccc1)Nc1ccc(F)cc1 -7.4%
CCCn1c(NC(=O)C23CC4CC(CC(O)(C4)C2)C3)nc2ccccc21 9%
Cc1oc2c(c1C(=O)N1CCOCC1)C(=O)c1ccccc1C2=O 2.1%
CCN(CC)CCCSc1nc2ccccc2s1 -15.1%
COc1ccc2nc(Nc3nc4ccc(NC(C)=O)cc4s3)sc2c1 -20.2%
Cc1cccc(N2CCN(c3ccc(C(N)=O)cc3[N+](=O)[O-])CC2)c1C -15.7%
Cc1ccc(-c2nn(-c3ccccc3)cc2/C=N/NC(=O)c2ccc3c(c2)OCO3)cc1 4.8%
O=C(Nc1ccccc1Cl)c1ccc2nsnc2c1 -80.7%
O=C(COC(=O)c1cc(S(=O)(=O)N2CCCCC2)ccc1Cl)NCc1ccco1 5%
O=C(COC(=O)c1cc(-c2cccs2)nn1-c1ccccc1)Nc1cc([N+](=O)[O-])ccc1Cl -13.5%
COc1ccc(CCNC(=O)CN(c2ccccc2)S(C)(=O)=O)cc1OC -22.4%
Cc1ccc(/C=N\n2c(-c3ccccc3)n[nH]c2=S)s1 -4%
C/C(CCc1ccccc1)=N\NC(=O)c1ccc(CN2CCOCC2)cc1 -5.3%
CCOc1ccc(C2C(C(=O)NC)=C(C)Nc3nc4ccccc4n32)cc1OC (configuration not stated) 11.5%
CCC1(CC)NC(=O)N(CC(=O)OCC(=O)NC(=O)c2ccccc2)C1=O 5.8%
Cc1nn(C)c(C)c1S(=O)(=O)N1CCC(CO)(Cc2ccc(Cl)cc2)CC1 26.8%
O=[N+]([O-])c1cccc(/C([O-])=C(/C(=S)Nc2ccccc2F)[n+]2ccccc2)c1 -11.7%
Cc1ccc(C(=O)OC2CCCN(C)C2)cc1 (configuration not stated) 5.1%
COc1cccc(-c2nn(-c3ccccc3)cc2/C=C(\C#N)C(=O)NCCCn2ccnc2)c1 14.7%
CC1(C)CC(=O)C(N=Nc2ccc(S(=O)(=O)N3CCCCCC3)cc2)=C(O)C1 9.4%
CCC(C)(C)NC(=O)C1c2ccccc2Oc2ccccc21 -10.4%
CC(=O)Nc1ccc(S(=O)(=O)N2CCN(C3CCCCCCC3)CC2)cc1 -4.6%
O=C(COc1ccc(Cl)cc1[N+](=O)[O-])N1CCCCC1 -4%
O=[N+]([O-])c1cccc(Nc2c3ccccc3nc3ccccc23)c1 0.1%
COC(=O)CSc1nc(C2CC2)nc2ccccc12 -12.5%
Cc1cccc(CSc2ccc(-c3cccs3)nn2)c1 -24.9%
O=C(COc1ccc(NC(=O)c2ccccc2[N+](=O)[O-])cc1)c1ccc(F)cc1 -3.2%
CCN(C(=O)CSc1nc2ccccc2n1CC)C1CCS(=O)(=O)C1 (configuration not stated) -8%
CCN(Cc1ccccc1)S(=O)(=O)c1cc(C(=O)O)ccc1OC -51.9%
CC1(C)CC(=O)c2cnc3nc4ccccc4n3c2C1 -8.9%
Cc1nc2ccc(C(=O)O)cc2[nH]1 4.6%
CN1CCC(=NNC(=O)c2ccc(N(Cc3ccc(Cl)cc3)S(C)(=O)=O)cc2)CC1 -0.2%
COc1ccc(OC)c(Cc2nnc(CCC(=O)NC3CCCC3)o2)c1 -10.4%
COC(=O)c1ccc(CSc2nnc(N)s2)o1 -10.2%
CCOc1ncccc1C(=O)OCC(=O)NC1CC1 17%
Cc1ccnc(NS(=O)(=O)c2ccc(NC(=O)c3ccc(S(=O)(=O)N4CCOCC4)cc3)cc2)n1 5.8%
CC(=O)Nc1ccc(OCC(=O)NCc2ccc(C)cc2)cc1 -8.4%
O=C(NCCCN1CCOCC1)c1ccc([N+](=O)[O-])cc1[N+](=O)[O-] -18.1%
Cn1c(CCC(=O)Nc2ccccc2F)nnc1SCC(=O)Nc1ccccc1Cl -2.1%
C/C(=N\NC(=O)c1cccnc1)c1ccc(-n2ccnc2)cc1 -7.3%
Nc1nonc1-c1nc2ccccc2n1CCC(=O)O -2%
CC1CC(C)CN(C(=O)CSc2ccsc2[N+](=O)[O-])C1 (configuration not stated) -3.7%
Cc1cc(NC(=O)COC(=O)COc2ccc(Cl)cc2C)c([N+](=O)[O-])cc1C 8.7%
COc1ccc(C2CC(=O)Nc3cc(C)c(C)cc32)c(OC)c1OC (configuration not stated) -0.3%
COc1cccc2c1OCC(CN1CCN(C3CCCCC3)C(CCO)C1)=C2 (configuration not stated) 10.6%
COc1ccc(CCNS(=O)(=O)c2ccc(C(=O)NCc3ccco3)cc2)cc1OC -8.6%
COCCN(C(=S)Nc1ccccc1OC)C1CCN(C(C)C)CC1 -3.7%
Clc1ccc(CN2CCN(/N=C/c3cccnc3)CC2)cc1 -6.8%
COc1ccc(-n2nnnc2-c2nc3ccccc3s2)cc1 -237%
NS(=O)(=O)c1ccc(NC(=O)COC(=O)c2ccc(Cl)nc2)cc1 -14.1%
COc1ccc(OCC(=O)NNC(=O)c2cccc(C)c2)cc1 -16.1%

inhibition, active:
CCOC(=O)C1=C(c2ccc(OC)cc2)C(=O)c2ccccc2C1=O 59.6%
CC(C)(C)c1ccc(Oc2ccc(N)cc2)cc1 84.4%
CC(=O)Nc1ccc(Nc2c3ccccc3nc3ccccc23)cc1 92.3%
COc1cc(OC)cc(C(=O)N[C@H](C(=O)Nc2nc3ccccc3[nH]2)C(C)C)c1 94.9%
Cc1cc(C(=O)OCC(=O)NCc2ccco2)c(C)n1-c1ccccc1 60.8%
O=c1cc(-c2ccccc2)[nH]c2cc(F)ccc12 89.6%
CN(C)c1ccc(Nc2c3c4c(cccc4n(C)c2=O)C(=O)c2ccccc2-3)cc1 55.2%
O=C1/C(=C\c2cccnc2)CN(Cc2ccccc2)C/C1=C\c1cccnc1 97.1%
COc1ccc(C(CCNCc2ccccc2F)c2ccc(F)cc2)cc1 (configuration not stated) 50.4%
CC(C)N(C(=O)CSc1nc(COc2ccccc2)nc2ccccc12)C(C)C 48.3%
CCCOc1ccccc1C1CC(=O)Nc2cc3c(cc21)OCO3 (configuration not stated) 92.3%
COc1cccc(/C=N/Nc2cc(C)nc(-c3ccccc3O)n2)c1O 67.5%
CCCN=C1NC(=O)C(CC(=O)NCCc2ccc(OC)c(OC)c2)S1 (configuration not stated) 74.7%
N#C/C(C(=O)N1CCOCC1)=C1/SC(Cc2ccc(F)cc2)C(=O)N1c1ccccc1 (configuration not stated) 56.6%
CC(=O)Nc1ccc(S(=O)(=O)N2CCN(C(=O)c3ccccc3F)CC2)cc1 94.3%
COc1cccc(/C=N/NC(=O)c2[nH]nc3c2CCc2ccccc2-3)c1O 79.7%
CSc1nc(N(C)NC(=O)c2cccc(C)c2)c2ccccc2n1 96.7%
Cc1ccc(/C=N/NC(=O)COc2ccccc2-c2ccccc2)cc1 97%
CCOc1cc(C(=O)N2CCc3cc(OC)c(OC)cc3C2)ccc1OC(F)F 94.6%
